# Measured values: the supplement of paper PMC10849652
# About 8,800 targets were measured; listed, in parts, are those with a hit and a random draw of the rest. About 0.5% of all pairs of compound and target were hits.
# Assays:
# Assay in all cases: log2 fold change, soluble protein after heating vs DMSO (PISA); higher = thermal stabilisation; K562 lysate, 10 uM; active = over 0.2 and 3.5 SD of the protein, either way, in both replicates (recomputed)
# vemurafenib = compound: CCCS(=O)(=O)Nc1ccc(F)c(C(=O)c2c[nH]c3ncc(-c4ccc(Cl)cc4)cc23)c1F [vemurafenib]
# Method in brief: (§1)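 Soluble protein was defined as the supernatant remaining after 21,000xg for 90 min, following pooling of heated aliquots and adjustment to 0.5% NP-40 at 4°C. Before that, crude K562 extract at 1 mg/mL protein in PBS pH 7.4 with 1 mM MgCl2 was treated with 10 μM compound for 30 min and heated for 3 min across 48°C-58°C. Quantification used TMTpro 16plex LC-MS/MS with channel sums equalised, and values are log-two fold changes in thermal stability relative to solvent controls from duplicates.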
# [1] = compound: CCCS(=O)(=O)Nc1ccc(F)c(C(=O)c2c[nH]c3ncc(Cl)cc23)c1F
# Method in brief: as §1
# barasertib = compound: CCN(CCCOc1ccc2c(Nc3cc(CC(=O)Nc4cccc(F)c4)[nH]n3)ncnc2c1)CCOP(=O)(O)O [barasertib]
# Method in brief: as §1
# [2] = compound: CC[C@@H]1C(=O)N(C)c2cnc(Nc3ccc(C(=O)NC4CCN(C)CC4)cc3OC)nc2N1C1CCCC1
# Method in brief: as §1
# volasertib = compound: CC[C@@H]1C(=O)N(C)c2cnc(Nc3ccc(C(=O)N[C@H]4CC[C@H](N5CCN(CC6CC6)CC5)CC4)cc3OC)nc2N1C(C)C [volasertib]
# Method in brief: as §1
# [3] = compound: CCn1c(C(=O)N(C2CC2)C2CC2)cc2c3c(ncn3C)c(Nc3cc(C)n(C)n3)nc21
# Method in brief: as §1
# [4] = compound: CCn1cc(-c2ccnc3[nH]c(-c4cccc(CN(C)C)c4)cc23)c(-c2ccc(NC(=O)N(C)C)cc2)n1
# Method in brief: as §1
# [5] = compound: CN1CCC(CNc2ccc3ncc(-c4cccc(OC(F)(F)F)c4)n3n2)CC1
# Method in brief: as §1
# saracatinib = compound: CN1CCN(CCOc2cc(OC3CCOCC3)c3c(Nc4c(Cl)ccc5c4OCO5)ncnc3c2)CC1 [saracatinib]
# Method in brief: as §1
# sotrastaurin = compound: CN1CCN(c2nc(C3=C(c4c[nH]c5ccccc45)C(=O)NC3=O)c3ccccc3n2)CC1 [sotrastaurin]
# Method in brief: as §1
# UniProt Q9NVX7, sequence (Q9NVX7 whole entry, looked up): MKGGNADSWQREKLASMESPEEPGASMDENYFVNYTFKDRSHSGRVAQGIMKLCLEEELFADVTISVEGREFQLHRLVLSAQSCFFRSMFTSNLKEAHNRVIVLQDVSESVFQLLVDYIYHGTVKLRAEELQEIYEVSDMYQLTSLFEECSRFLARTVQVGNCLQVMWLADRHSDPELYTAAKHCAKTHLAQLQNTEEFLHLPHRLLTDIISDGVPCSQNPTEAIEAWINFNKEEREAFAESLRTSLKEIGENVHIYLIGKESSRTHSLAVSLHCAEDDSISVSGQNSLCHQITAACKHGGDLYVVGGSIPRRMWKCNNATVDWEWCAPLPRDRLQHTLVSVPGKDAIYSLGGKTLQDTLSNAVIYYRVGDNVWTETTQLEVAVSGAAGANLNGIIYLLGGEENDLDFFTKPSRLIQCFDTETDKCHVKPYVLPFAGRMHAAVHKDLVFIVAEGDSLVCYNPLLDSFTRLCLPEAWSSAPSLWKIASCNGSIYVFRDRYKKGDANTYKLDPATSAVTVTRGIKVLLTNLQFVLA
# UniProt P36969, sequence (P36969 whole entry, looked up): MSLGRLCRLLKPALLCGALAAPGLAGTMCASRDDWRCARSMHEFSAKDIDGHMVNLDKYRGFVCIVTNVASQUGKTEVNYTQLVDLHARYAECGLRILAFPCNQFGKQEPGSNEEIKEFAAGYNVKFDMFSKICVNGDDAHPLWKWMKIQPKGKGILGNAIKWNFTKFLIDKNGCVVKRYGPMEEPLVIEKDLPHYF
# UniProt P55795, sequence (P55795 whole entry, looked up): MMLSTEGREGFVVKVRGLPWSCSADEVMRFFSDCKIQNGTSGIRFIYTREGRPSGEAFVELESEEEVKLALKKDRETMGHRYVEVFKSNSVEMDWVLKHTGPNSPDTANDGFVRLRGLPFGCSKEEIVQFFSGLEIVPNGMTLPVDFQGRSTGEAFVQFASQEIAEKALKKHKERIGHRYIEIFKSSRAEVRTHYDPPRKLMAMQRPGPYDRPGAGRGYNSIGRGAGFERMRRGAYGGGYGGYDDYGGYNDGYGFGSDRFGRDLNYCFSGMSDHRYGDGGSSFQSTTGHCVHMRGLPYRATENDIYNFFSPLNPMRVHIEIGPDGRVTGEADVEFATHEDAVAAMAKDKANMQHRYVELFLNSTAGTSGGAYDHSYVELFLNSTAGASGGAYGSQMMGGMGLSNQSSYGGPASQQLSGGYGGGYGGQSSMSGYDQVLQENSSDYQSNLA
# UniProt O00425, sequence (O00425 whole entry, looked up): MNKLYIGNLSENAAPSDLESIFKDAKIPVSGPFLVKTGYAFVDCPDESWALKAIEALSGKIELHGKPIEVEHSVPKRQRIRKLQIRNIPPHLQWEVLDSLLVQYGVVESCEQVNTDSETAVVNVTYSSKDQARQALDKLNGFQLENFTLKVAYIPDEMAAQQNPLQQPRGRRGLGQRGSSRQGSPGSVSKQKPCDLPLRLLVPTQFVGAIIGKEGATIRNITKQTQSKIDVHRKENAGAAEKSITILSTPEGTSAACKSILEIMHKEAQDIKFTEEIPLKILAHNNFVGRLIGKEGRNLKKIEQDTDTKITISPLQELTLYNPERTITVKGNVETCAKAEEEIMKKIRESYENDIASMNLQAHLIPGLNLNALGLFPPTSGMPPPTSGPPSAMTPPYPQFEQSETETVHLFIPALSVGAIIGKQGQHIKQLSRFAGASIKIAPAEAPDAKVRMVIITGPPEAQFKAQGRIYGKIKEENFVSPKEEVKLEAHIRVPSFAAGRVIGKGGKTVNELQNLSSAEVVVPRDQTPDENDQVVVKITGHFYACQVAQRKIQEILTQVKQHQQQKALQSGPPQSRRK
# UniProt P55084, sequence (P55084 whole entry, looked up): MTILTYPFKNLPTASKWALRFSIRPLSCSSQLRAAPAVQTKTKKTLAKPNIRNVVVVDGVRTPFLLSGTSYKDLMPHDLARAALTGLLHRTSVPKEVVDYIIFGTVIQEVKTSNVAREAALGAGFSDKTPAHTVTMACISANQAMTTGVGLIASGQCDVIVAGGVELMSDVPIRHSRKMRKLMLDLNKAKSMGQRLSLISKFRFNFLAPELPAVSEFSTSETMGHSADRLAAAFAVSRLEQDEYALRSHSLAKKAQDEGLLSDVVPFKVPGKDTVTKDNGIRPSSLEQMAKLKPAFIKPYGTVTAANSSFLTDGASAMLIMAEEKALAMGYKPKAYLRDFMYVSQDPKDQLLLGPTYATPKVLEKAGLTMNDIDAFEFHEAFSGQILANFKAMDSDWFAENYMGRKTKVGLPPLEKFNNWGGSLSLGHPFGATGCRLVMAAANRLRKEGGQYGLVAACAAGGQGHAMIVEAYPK
# UniProt Q75QN2, sequence (Q75QN2 whole entry, looked up): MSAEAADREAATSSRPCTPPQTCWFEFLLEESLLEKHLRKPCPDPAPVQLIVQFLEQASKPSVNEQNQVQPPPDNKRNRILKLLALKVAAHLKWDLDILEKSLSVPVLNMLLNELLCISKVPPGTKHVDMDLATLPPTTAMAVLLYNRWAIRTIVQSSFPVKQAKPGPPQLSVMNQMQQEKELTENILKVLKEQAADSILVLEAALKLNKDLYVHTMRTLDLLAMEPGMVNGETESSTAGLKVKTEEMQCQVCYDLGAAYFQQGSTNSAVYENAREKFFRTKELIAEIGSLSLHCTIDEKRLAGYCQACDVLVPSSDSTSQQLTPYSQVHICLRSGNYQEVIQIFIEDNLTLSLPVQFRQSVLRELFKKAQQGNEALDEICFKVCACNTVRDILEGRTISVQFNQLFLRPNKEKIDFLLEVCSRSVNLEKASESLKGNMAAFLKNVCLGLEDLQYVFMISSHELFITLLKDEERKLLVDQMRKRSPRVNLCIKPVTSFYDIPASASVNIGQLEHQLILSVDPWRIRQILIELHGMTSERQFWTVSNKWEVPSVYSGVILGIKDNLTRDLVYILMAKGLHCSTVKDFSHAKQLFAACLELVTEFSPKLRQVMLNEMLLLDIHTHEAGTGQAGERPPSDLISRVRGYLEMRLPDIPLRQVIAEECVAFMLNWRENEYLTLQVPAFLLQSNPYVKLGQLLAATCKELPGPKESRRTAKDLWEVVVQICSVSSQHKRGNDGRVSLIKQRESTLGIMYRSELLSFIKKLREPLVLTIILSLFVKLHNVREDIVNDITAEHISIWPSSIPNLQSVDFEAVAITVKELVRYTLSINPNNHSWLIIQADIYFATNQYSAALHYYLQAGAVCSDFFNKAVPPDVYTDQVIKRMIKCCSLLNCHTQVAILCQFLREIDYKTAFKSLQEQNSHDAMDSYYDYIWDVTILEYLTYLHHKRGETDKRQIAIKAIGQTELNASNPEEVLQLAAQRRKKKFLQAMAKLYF
# UniProt Q8NC54, sequence (Q8NC54 whole entry, looked up): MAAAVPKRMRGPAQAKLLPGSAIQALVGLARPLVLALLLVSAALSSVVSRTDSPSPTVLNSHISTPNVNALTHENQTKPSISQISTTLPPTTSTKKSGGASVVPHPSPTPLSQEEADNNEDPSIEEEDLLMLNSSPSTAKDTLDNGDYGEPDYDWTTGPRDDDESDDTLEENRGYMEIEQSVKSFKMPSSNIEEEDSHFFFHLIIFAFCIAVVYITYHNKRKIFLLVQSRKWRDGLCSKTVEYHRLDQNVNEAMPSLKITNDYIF
# UniProt Q6ICG6, sequence (Q6ICG6 whole entry, looked up): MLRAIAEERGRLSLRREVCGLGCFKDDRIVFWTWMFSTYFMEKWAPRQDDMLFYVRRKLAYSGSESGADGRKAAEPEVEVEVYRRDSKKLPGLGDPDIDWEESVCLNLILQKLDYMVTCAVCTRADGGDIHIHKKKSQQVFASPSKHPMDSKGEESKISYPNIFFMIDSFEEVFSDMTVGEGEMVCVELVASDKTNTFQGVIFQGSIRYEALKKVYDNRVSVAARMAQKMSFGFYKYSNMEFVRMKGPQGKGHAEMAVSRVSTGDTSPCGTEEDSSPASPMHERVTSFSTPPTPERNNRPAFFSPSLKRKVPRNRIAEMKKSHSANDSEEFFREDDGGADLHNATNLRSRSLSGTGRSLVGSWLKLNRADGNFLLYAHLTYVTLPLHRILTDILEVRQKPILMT
# UniProt Q8WVV9, sequence (Q8WVV9 whole entry, looked up): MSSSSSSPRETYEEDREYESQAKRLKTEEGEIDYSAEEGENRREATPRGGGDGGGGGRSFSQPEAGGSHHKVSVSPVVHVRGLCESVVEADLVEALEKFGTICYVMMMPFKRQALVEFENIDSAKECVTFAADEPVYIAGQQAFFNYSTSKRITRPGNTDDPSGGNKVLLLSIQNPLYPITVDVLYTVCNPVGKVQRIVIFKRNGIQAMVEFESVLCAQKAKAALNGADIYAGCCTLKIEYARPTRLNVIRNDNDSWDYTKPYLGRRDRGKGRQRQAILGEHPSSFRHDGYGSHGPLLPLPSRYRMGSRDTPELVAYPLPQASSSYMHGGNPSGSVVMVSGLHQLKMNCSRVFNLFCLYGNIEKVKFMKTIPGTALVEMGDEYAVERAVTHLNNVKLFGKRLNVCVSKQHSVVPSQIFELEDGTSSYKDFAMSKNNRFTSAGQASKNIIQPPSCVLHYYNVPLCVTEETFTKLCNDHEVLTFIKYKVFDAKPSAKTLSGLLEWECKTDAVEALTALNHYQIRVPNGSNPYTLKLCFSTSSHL
# UniProt Q9NPR9, sequence (Q9NPR9 whole entry, looked up): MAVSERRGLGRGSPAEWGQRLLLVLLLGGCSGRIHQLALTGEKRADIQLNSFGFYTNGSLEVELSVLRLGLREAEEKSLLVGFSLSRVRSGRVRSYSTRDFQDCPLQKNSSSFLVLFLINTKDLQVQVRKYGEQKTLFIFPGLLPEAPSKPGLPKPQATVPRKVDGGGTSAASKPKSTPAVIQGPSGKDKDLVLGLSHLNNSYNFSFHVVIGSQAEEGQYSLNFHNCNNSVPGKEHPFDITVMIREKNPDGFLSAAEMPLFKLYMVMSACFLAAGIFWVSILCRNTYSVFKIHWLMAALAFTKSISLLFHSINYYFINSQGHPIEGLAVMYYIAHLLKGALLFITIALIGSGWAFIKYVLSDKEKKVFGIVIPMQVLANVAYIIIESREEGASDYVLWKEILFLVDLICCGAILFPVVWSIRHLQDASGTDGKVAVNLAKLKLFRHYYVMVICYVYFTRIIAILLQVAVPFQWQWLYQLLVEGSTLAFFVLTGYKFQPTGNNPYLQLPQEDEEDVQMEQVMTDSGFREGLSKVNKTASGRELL
Target,log2 fold change (vemurafenib),log2 fold change [1],log2 fold change (barasertib),log2 fold change [2],log2 fold change (volasertib),log2 fold change [3],log2 fold change [4],log2 fold change [5],log2 fold change (saracatinib),log2 fold change (sotrastaurin)
KIAA0930 isoform 2 (UniProt Q6ICG6),-0.118 (inactive),-0.009 (inactive),0.002 (inactive),0.162 (inactive),0.14 (inactive),0.159 (inactive),-0.078 (inactive),0.028 (inactive),0.098 (inactive),0.075 (inactive)
KDM1A (UniProt O60341),0.021 (inactive),0.004 (inactive),0.014 (inactive),-0.011 (inactive),-0.046 (inactive),-0.011 (inactive),-0.065 (inactive),-0.016 (inactive),-0.001 (inactive),0.005 (inactive)
IGF2BP3 (UniProt O00425),0.024 (inactive),0.006 (inactive),0.016 (inactive),-0.106 (inactive),-0.025 (inactive),-0.016 (inactive),-0.062 (inactive),-0.022 (inactive),0.026 (inactive),0.011 (inactive)
IARS2 (UniProt Q9NSE4),-0.007 (inactive),-0.005 (inactive),0.037 (inactive),-0.003 (inactive),0.312 (active),-0.013 (inactive),0.198 (inactive),-0.032 (inactive),-0.002 (inactive),0.003 (inactive)
HDAC6 (UniProt Q9UBN7),-0.02 (inactive),0.01 (inactive),-0.017 (inactive),-0.035 (inactive),-0.047 (inactive),-0.023 (inactive),0.073 (inactive),-0.011 (inactive),-0.011 (inactive),0.008 (inactive)
HMGB1 (UniProt P09429),-0.01 (inactive),-0.014 (inactive),-0.013 (inactive),0.102 (inactive),0.035 (inactive),-0.039 (inactive),0.389 (active),-0.184 (inactive),-0.011 (inactive),-0.075 (inactive)
HNRNPM (UniProt M0R019),-0.137 (inactive),,,,,,,,,
IMPACT (UniProt Q9P2X3),0.158 (inactive),-0.117 (inactive),-0.014 (inactive),-0.095 (inactive),0.053 (inactive),0.133 (inactive),0.003 (inactive),-0.122 (inactive),0.001 (inactive),0.058 (inactive)
GPX4 (UniProt P36969),-0.003 (inactive),0.025 (inactive),-0.002 (inactive),-0.068 (inactive),-0.038 (inactive),0.013 (inactive),0.027 (inactive),-0.079 (inactive),0.02 (inactive),0.012 (inactive)
HNRNPH2 (UniProt P55795),-0.004 (inactive),0.025 (inactive),-0.003 (inactive),0.05 (inactive),-0.056 (inactive),0.008 (inactive),-0.01 (inactive),-0.056 (inactive),-0.025 (inactive),-0.074 (inactive)
IFITM3 (UniProt Q01628),-0.046 (inactive),0.079 (inactive),0.342 (inactive),-0.06 (inactive),-0.025 (inactive),0.026 (inactive),-0.11 (inactive),0.112 (inactive),-0.041 (inactive),0.052 (inactive)
HELQ (UniProt Q8TDG4),0.12 (inactive),-0.064 (inactive),0.036 (inactive),0.048 (inactive),0.01 (inactive),-0.044 (inactive),0.038 (inactive),-0.104 (inactive),-0.058 (inactive),0.057 (inactive)
IMMT (UniProt Q16891),-0.016 (inactive),-0.006 (inactive),0.004 (inactive),-0.046 (inactive),0.015 (inactive),0.015 (inactive),-0.005 (inactive),-0.212 (active),0.01 (inactive),-0.012 (inactive)
GTF3C3 (UniProt Q9Y5Q9),0.062 (inactive),0.06 (inactive),0.01 (inactive),-0.088 (inactive),-0.014 (inactive),0.003 (inactive),-0.158 (inactive),0.005 (inactive),0.049 (inactive),-0.013 (inactive)
HLCS (UniProt P50747),-0.002 (inactive),0.034 (inactive),-0.001 (inactive),-0.034 (inactive),-0.054 (inactive),0.003 (inactive),0.293 (active),-0.041 (inactive),-0.026 (inactive),0.027 (inactive)
GOLPH3 (UniProt Q9H4A6),-0.007 (inactive),0.015 (inactive),0.036 (inactive),-0.016 (inactive),-0.041 (inactive),0.018 (inactive),-0.029 (inactive),-0.103 (inactive),0.021 (inactive),-0.053 (inactive)
KCT2 (UniProt Q8NC54),0.046 (inactive),0.023 (inactive),0.127 (inactive),0.054 (inactive),-0.001 (inactive),-0.038 (inactive),-0.374 (active),0.153 (inactive),0.089 (inactive),0.038 (inactive)
HSD17B12 (UniProt Q53GQ0),0.073 (inactive),0.005 (inactive),0.047 (inactive),0.003 (inactive),-0.096 (inactive),-0.024 (inactive),-0.304 (active),-0.107 (inactive),0.105 (inactive),0.071 (inactive)
HNRNPLL (UniProt Q8WVV9),0.004 (inactive),0.046 (inactive),0.018 (inactive),0.008 (inactive),-0.027 (inactive),-0.004 (inactive),-0.006 (inactive),-0.013 (inactive),-0.001 (inactive),0.034 (inactive)
GOLGA6B (UniProt A6NDN3),0.015 (inactive),-0.003 (inactive),0.2 (inactive),0.149 (inactive),-0.006 (inactive),0.078 (inactive),-0.086 (inactive),0.102 (inactive),0.101 (inactive),-0.004 (inactive)
INTS8 (UniProt Q75QN2),0.016 (inactive),0.02 (inactive),-0.131 (inactive),-0.024 (inactive),-0.061 (inactive),0.041 (inactive),-0.075 (inactive),0.037 (inactive),0.09 (inactive),0.084 (inactive)
HNRNPDL (UniProt O14979),-0.039 (inactive),0.026 (inactive),-0.03 (inactive),0.008 (inactive),-0.002 (inactive),0.003 (inactive),0.043 (inactive),0.018 (inactive),-0.036 (inactive),-0.098 (inactive)
HADHB (UniProt P55084),-0.019 (inactive),-0.004 (inactive),-0.124 (inactive),0.047 (inactive),0.099 (inactive),-0.005 (inactive),-0.001 (inactive),0.074 (inactive),0.012 (inactive),-0.069 (inactive)
HNRNPUL1 (UniProt Q9BUJ2),-0.042 (inactive),0.005 (inactive),-0.004 (inactive),-0.032 (inactive),0.005 (inactive),0.034 (inactive),0.017 (inactive),0.019 (inactive),0.041 (inactive),0.014 (inactive)
KBTBD4 isoform 2 (UniProt Q9NVX7),0 (inactive),0.021 (inactive),0.013 (inactive),0.063 (inactive),-0.022 (inactive),0.031 (inactive),-0.04 (inactive),-0.032 (inactive),0.086 (inactive),0.032 (inactive)
KBTBD2 (UniProt Q8IY47),-0.035 (inactive),0.006 (inactive),0.022 (inactive),-0.018 (inactive),0.013 (inactive),-0.181 (inactive),-0.166 (inactive),0.06 (inactive),0.031 (inactive),-0.03 (inactive)
HIST2H2AA3 (UniProt Q6FI13),-0.078 (inactive),0.028 (inactive),-0.012 (inactive),-0.007 (inactive),-0.006 (inactive),0.012 (inactive),0.694 (active),-0.217 (inactive),-0.034 (inactive),-0.116 (inactive)
GTF2H1 (UniProt P32780),0.013 (inactive),0.014 (inactive),0.014 (inactive),-0.021 (inactive),-0.028 (inactive),-0.028 (inactive),-0.042 (inactive),-0.075 (inactive),0.018 (inactive),-0.012 (inactive)
HADHA (UniProt P40939),0.019 (inactive),-0.002 (inactive),-0.103 (inactive),-0.024 (inactive),0.09 (inactive),-0.036 (inactive),0.012 (inactive),0.071 (inactive),-0.04 (inactive),-0.025 (inactive)
GPR108 (UniProt Q9NPR9),0.001 (inactive),-0.059 (inactive),-0.03 (inactive),0.01 (inactive),0.03 (inactive),0.031 (inactive),0.057 (inactive),0.01 (inactive),0.092 (inactive),0.019 (inactive)
